Reference: PubChem BioAssay (NCI)
This is part of a sample that, as a whole, favours compounds with a hit. Of some 83,000 tested, about 20% had one in any assay.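 Each cell line was grown in a 96-well plate and treated with one concentration of compound for 48 hours. Values below 10 were considered active.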 A number with no mark means an inactive call. The source made the active and inactive calls.

What was measured:
Experiment in all cases: NCI-60 one-dose screen, 48 h (100 = growth as untreated, 0 = no growth, -100 = all killed)
Settings in all cases: 10 µM unless noted
[1] = system: T-47D breast
[2] = system: BT-549 breast
[3] = system: MDA-MB-435 melanoma
[4] = system: SW-620 colon
[5] = system: MCF7 breast
[6] = system: HCT-116 colon
[7] = system: HCC-2998 colon
[8] = system: KM12 colon
[9] = system: MDA-MB-468 breast

| Compound | growth [1] | growth [2] | growth [3] | growth [4] | growth [5] | growth [6] | growth [7] | growth [8] | growth [9] |
| --- | --- | --- | --- | --- | --- | --- | --- | --- | --- |
| C#CCOc1cc(N(CC)CC)ccc1C(C(=O)NC(C)(C)C)N(C(=O)C1CCc2cc(F)ccc2O1)c1cc(C)cc(C)c1 (configuration not stated) | 18.8% | 43.1% | 47.1% | 36.4% | 14.9% | 11.4% | 54.6% | 25.9% | 24.3% |
| S=C(Nc1ccccc1)Nc1ccc(OCc2nc3ccccc3[nH]2)cc1 | 36.1% | 49.4% | 24.6% | 48% | 20.2% | 35.6% | 17.3% | -32% (active) | 21.9% |
| O=c1cc(-c2ccccc2)oc2cc(OCCCC[P+](c3ccccc3)(c3ccccc3)c3ccccc3)cc(O)c12 | -62.5% (active) | -83% (active) | -67.5% (active) | -81.7% (active) | -79.1% (active) | -58.1% (active) | -93.1% (active) | -85.2% (active) | -84.9% (active) |
| CN(C)c1nc(NCCNS(=O)(=O)c2ccc(C(=O)/C=C/c3ccc(C(F)(F)F)cc3)cc2)nc(Nc2ccc(F)cc2)n1 | 15.7% | -71.2% (active) | -81.1% (active) | -77.1% (active) | -78.6% (active) | -59.1% (active) | -95.7% (active) | -78.9% (active) | -23.6% (active) |
| Cn1cc(-c2cc(N)n3nc(-c4cn(C)c5ccccc45)cc3n2)c2cc(Br)ccc21 | -37.7% (active) | 38% | -72.6% (active) | -10.6% (active) | -74.1% (active) | -92.9% (active) | -70.2% (active) | -60.4% (active) | -24.9% (active) |
| CC1(C)CC[C@]2(C(=O)O)CC[C@]3(C)C(=CCC4[C@@]5(C)C[C@@H](O)[C@@H]6OC(c7ccco7)OC[C@@]6(C)C5CC[C@]43C)C2C1 (some centres not stated) | 46.4% | 13.9% | 12.2% | 23.6% | 21% | 11.8% | 34% | 17.3% | 8.23% (active) |
| C/C(=N\N=C\c1cc([N+](=O)[O-])ccc1Cl)c1ccc2c(c1)Nc1ccccc1S2 | 29.7% | 63% | 77.2% | 50% | 63.1% | 11.1% | 90.5% | 89.1% | 34.1% |
| Cc1ccccc1[C@H]1C(C(=O)c2ccc(Cl)cc2)C2(N[C@@H]1c1ccccc1)C(=O)Nc1ccc(Br)cc12 (some centres not stated) | 22.6% | 13.1% | 3.21% (active) | 13.3% | -6.57% (active) | -71.6% (active) | -22.1% (active) | 3.4% (active) | -26.1% (active) |
| O=C(COc1ccc(NC(=O)Nc2ccc(Cl)c(Cl)c2)cc1)N=Nc1c(O)[nH]c2ccc(Br)cc12 | -26.4% (active) | -71.5% (active) | -51.3% (active) | -21.2% (active) | -1.82% (active) | -60.6% (active) | -67.3% (active) | -87.2% (active) | -75% (active) |
| CN(C)c1ccnc(CNCCSC2(c3ccccc3)c3ccccc3C=Cc3ccccc32)c1 | -32% (active) | -47.1% (active) | -86.3% (active) | -76.1% (active) | -75.8% (active) | -38.8% (active) | -77.3% (active) | -61% (active) | -55.3% (active) |
| O=C(O)Cn1c(O)c(/C=C2/C=c3cc4c(cc3=NC2=O)OCCO4)sc1=S | 104% | 104% | 102% | 113% | 86.3% | 103% | 109% | 104% | 111% |
| CCOc1ccc(C(=O)NC(=S)Nc2ccc(S(N)(=O)=O)cc2)cc1 | 74.3% [100 µM] | 99.1% [100 µM] | 99.1% [100 µM] | 104% [100 µM] | 97.6% [100 µM] | 97.9% [100 µM] | 99.5% [100 µM] | 97.8% [100 µM] | 83.9% [100 µM] |
| O=C1CC(Sc2n[nH]c(-c3ccncc3)n2)C(=O)N1c1ccc(Br)cc1 (configuration not stated) | 94.5% | 122% | 104% | 101% | 99.8% | 105% | 110% | 109% | 99.3% |
| COc1ccc2[nH]cc(-c3nc(N)nnc3-c3cn(C)c4ncccc34)c2c1 | 50.8% | 36.5% | -1.52% (active) | 39.4% | 25.6% | 26.7% | 80.2% | 16.6% | 27.6% |
| C#CCOc1cc(N(CC)CC)ccc1C(C(=O)NC(C)(C)C)N(C(=O)C1CCc2cc(F)ccc2O1)c1ccc(Br)cc1 (configuration not stated) | 71.3% | 75% | 69.9% | 77.9% | 52.8% | 35.6% | 100% | 60.4% | 61.2% |
| COc1ccc(N2N=C(c3ccc4c(c3)OCO4)CC2c2cccc(NC(=O)CCCNS(=O)(=O)c3ccc(F)cc3)c2)cc1 (configuration not stated) | 53% | 97.3% | 63.2% | 86.2% | 42.2% | 49.9% | 60.1% | 41.3% | 35.5% |
| Cn1cc(-c2nc(N)nnc2-c2c[nH]c3ccc(Br)cc23)c2cccnc21 | 62.5% | 33.9% | 12% | 39.9% | 21.4% | 21.2% | 77% | 33.9% | 44.6% |
| COc1cc2oc(-c3cccc(C(=O)Nc4cccc([N+](=O)[O-])c4)c3)cc(=O)c2c(OC)c1OC | 26.8% | -15.9% (active) | 39.4% | 83.1% | 25.1% | 25.2% | 32.6% | 47.9% | 33% |
| CCOC(=O)COc1c(OC)c(OC)cc2oc(-c3cccc(C(=O)Nc4ccc(Cl)cc4)c3)cc(=O)c12 | 47.5% | 21.2% | -11.8% (active) | 37.6% | 15.7% | 22.7% | 76% | 16.2% | 68% |
| COc1cc2c(c(OC)c1OC)C(=O)CC(c1cccc(NC(=O)c3cc(NC(=O)[C@H](CO)NC(=O)OC(C)(C)C)ccc3Cl)c1)O2 (some centres not stated) | 13.5% | -3.14% (active) | 10.1% | 44% | 12.2% | 14.4% | 73% | 14.5% | 19.8% |
| CC1(C)CC[C@]2(C(=O)O)CC[C@]3(C)C(=CCC4[C@@]5(C)C[C@@H](O)[C@@H]6OC(c7cccc(Br)c7)OC[C@@]6(C)C5CC[C@]43C)C2C1 (some centres not stated) | 39.4% | 44.4% | 61.2% | 25% | 18.6% | 10.8% | 34.8% | 20.8% | 23.6% |
| COc1cc2c(c(OC)c1OC)C(=O)CC(c1cccc(NC(=O)c3cccc(NC(=O)[C@H](C)NC(=O)OC(C)(C)C)c3)c1)O2 (some centres not stated) | 19.8% | 36.9% | 65.6% | 86.9% | 39.3% | 41.2% | 105% | 41.2% | 58.1% |
| COc1cc2oc(-c3cccc(C(=O)Nc4ccc(Cl)cc4)c3)cc(=O)c2c(OCC(=O)N[C@@H](Cc2ccccc2)C(=O)O)c1OC | 109% | 125% | 101% | 99.2% | 93.2% | 109% | 121% | 105% | 112% |
| O=C(COc1ccc2c(c1)CCCC(=O)N2)NCc1ccccc1 | 95.7% | 104% | 3.41% (active) | 60.9% | 59.3% | 93.5% | 95.9% | 58.9% | 28.8% |
| COc1ccc(C(SCCNCc2cc(N(C)C)ccn2)(c2ccccc2)c2ccccc2)cc1 | -9.47% (active) | -13.4% (active) | -53.7% (active) | -50.5% (active) | -48.5% (active) | -27% (active) | -81.9% (active) | -9.54% (active) | -58.2% (active) |
| C#CCOc1ccc(/C=N/Nc2nc(-c3cc4cc(OC)ccc4oc3=O)cs2)cc1OC | 51.8% | 54.1% | 63.9% | 39.7% | 57.3% | 46.4% | 84.4% | 50.3% | 42.9% |
| Cc1ccc(-c2nc(C#N)c(S(=O)(=O)N3CCN(S(=O)(=O)c4ccccc4)CC3)o2)cc1 | -1.54% (active) | -19% (active) | 30.1% | -86.9% (active) | -30.6% (active) | -81.4% (active) | 56.2% |  | -49.3% (active) |
